Assay outcomes as filed in PubChem.
MITF inh = inhibitors of MITF, primary screen, MITF inhibitor project, cell-based, luminescence; TRPM1 promoter luciferase, 24 h; inhibition, % (no concentration beside the values); 37,000 compounds, 0.28% hits; AID 2240, 2010; in the data active = inhibition above about 85%; inconclusive = no clear call, values can overlap the other calls; inactive = below about 68%;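 note: human melanocyte line stably carrying TRPM1 promoter luciferase reporter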
PD-1 reversal = activators reversing PD-1 mediated T-cell inhibition, primary screen, luminescence, primary human CD4 T cells, PD-L1 beads; CellTiter-Glo 96 h; activation, % (no concentration beside the values); 29,000 tested, under 10 active; call rule not given here;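 note: 0% = median vehicle wells and 100% = positive control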
Shh pathway inh = Hedgehog pathway signaling inhibitors, primary screen, luminescence, Shh-LIGHT2 cells, Gli-luciferase | Shh-LIGHT2 Gli-luciferase reporter, 30 h | inhibition, % (test concentration not listed) | 22,000 compounds, 2.1% hits | AID 2313, 2010;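 active = mean inhibition across valid replicates above about 65%, limit read from the data; inconclusive = mean under the limit, yet half or more replicates past it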;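 note: pathway switched on by Shh-conditioned medium diluted 1 in 25 in low serum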
NOMO-1 viab = NOMO-1 AML cell viability reduction, primary screen, STK33 inhibitor project, CellTiter-Glo luminescence; NOMO-1 AML viability, 72 h; inhibition, % (test concentration not listed); 37,000 compounds, 7.5% hits; AID 2330, 2010; in the data active = inhibition above about 80%; inconclusive = no clear call, values can overlap the other calls
An asterisk follows results filed as active; ? = inconclusive; nt = no result shown. Only some compounds are listed: those with a hit (about 8.1% of all), similar ones and a draw of the others.

SMILES	MITF inh	PD-1 reversal	Shh pathway inh	NOMO-1 viab
COc1ccc(C(C)NC(=O)c2cc(-c3ccccn3)nc3ccc(Br)cc23)cc1OC (stereo not given)	55.2	nt	nt	89.6*
C[C@H](CO)N1C[C@H](C)[C@H](CN(C)Cc2ccc(C(=O)Nc3ccccc3N)cc2)Oc2c(NC(=O)c3ccncc3)cccc2C1=O	-10.2	-2.8	nt	51.3
C[C@H]1CN([C@@H](C)CO)C(=O)c2cc(NC(=O)CCCCCC(=O)Nc3ccccc3N)ccc2O[C@H]1CN(C)Cc1ccc(Cl)c(Cl)c1	36.9	-1.3	nt	111.1*
Cc1ccc(Oc2coc3cc(OCC(=O)Nc4ccccc4C(F)(F)F)ccc3c2=O)cc1	-5.0	1.2	nt	-8.4
CCN1C(=O)C(O)(CC(=O)c2ccco2)c2cc(Br)ccc21 (stereo not given)	-1.4	-13.1	nt	122.2*
CC(C)(C)[C@]1(O)CCN2C[C@H]3c4ccccc4CCc4cccc(c43)[C@@H]2C1	30.2	nt	77.9*	33.1
C[C@H](CO)N1C[C@H](C)[C@@H](CN(C)CC2CCCCC2)Oc2c(NC(=O)C3CCCCC3)cccc2C1=O	35.2	nt	30.9	95.8*
CCC(Sc1nnnn1-c1ccccc1)C(=O)Nc1sc2c(c1C#N)CCCC2 (stereo not given)	16.4	-0.5	67.5*	3.8
CC(C)(c1ccccc1)c1cc(CN2CCOCC2)c(O)c(CN2CCOCC2)c1	-1.8	-2.1	nt	31.7
O=C(O)c1cc(=O)c2c(O)cccc2o1	-2.3	0.1	-10.1	5.0
COc1ccc(N=C(C)c2c(C(F)(F)F)[nH]n(-c3nc4ccccc4s3)c2=O)cc1OC	-16.6	-0.6	-26.6	58.0
O=C(CSc1nc2ccccc2c(=O)[nH]1)Nc1ccc(Br)c(Cl)c1	6.2	nt	nt	14.8
O=C(NC(NCc1ccccn1)(C(F)(F)F)C(F)(F)F)c1cccnc1	-25.8	-2.9	46.1	8.1
COc1ccc(S(=O)(=O)Nc2ccc3c(c2)CC(=O)N([C@H](C)CO)C[C@@H](C)[C@@H](CN(C)Cc2ccc(Oc4ccccc4)cc2)O3)cc1	16.6	-2.5	18.8	116.0*
CN1C(=O)[C@@]2(Cc3ccccc3)SSS[C@]1(CO)C(=O)N2C	91.0*	-16.7	70.2*	108.4*
C[C@@H]1CN([C@@H](C)CO)C(=O)c2cc(NC(=O)Cc3cn(C)c4ccccc34)ccc2O[C@H]1CN(C)Cc1ccncc1	16.6	-3.1	-4.6	108.8*
C[C@H]1CN([C@@H](C)CO)C(=O)Cc2cc(NC(=O)Nc3cccc4ccccc34)ccc2O[C@@H]1CN(C)Cc1ccccc1	18.1	2.3	9.4	49.6
COc1ccc(-c2nc3cc(C(C)C)ccc3o2)cc1NC(=O)COc1ccc(C)cc1	7.7	0.0	nt	19.1
C[C@H]1CN([C@@H](C)CO)C(=O)c2cccc(NC(=O)Nc3ccc(C(F)(F)F)cc3)c2O[C@H]1CN(C)Cc1ccccc1	-15.6	nt	-22.8	40.9
C[C@@H]1CN([C@H](C)CO)C(=O)c2cc(NC(=O)Nc3ccc(C(F)(F)F)cc3)ccc2O[C@@H]1CN(C)Cc1ccc(C(F)(F)F)cc1	36.5	-5.7	nt	114.6*
C[C@@H]1CN([C@H](C)CO)C(=O)Cc2cc(NC(=O)CCCCCC(=O)Nc3ccccc3N)ccc2O[C@@H]1CN(C)Cc1ccc(C(F)(F)F)cc1	-9.4	-0.9	nt	140.6*
C[C@@H]1CN([C@H](C)CO)C(=O)Cc2cc(NS(=O)(=O)c3ccccc3)ccc2O[C@@H]1CN(C)Cc1ccc(Oc2ccccc2)cc1	11.3	-4.2	52.7	?
CC(=O)NC1=NC(=O)/C(=C\c2cccs2)N1C	-15.7	3.3	13.1	30.6
N#CC1=C(SCC(=O)Nc2ccccc2C(=O)c2ccccc2)NC(=O)CC1c1ccccc1F (stereo not given)	16.1	-0.5	nt	-20.8
CCN(CC)CCNc1ncnc2c1sc1nc(N3CCCC3)c3c(c12)CC(C)(C)OC3	-23.4	-10.2	nt	113.3*
SMILES	MITF inh	PD-1 reversal	Shh pathway inh	NOMO-1 viab
COC(=O)c1ccccc1NC(=O)c1ccc(NC(=O)CSc2ccc(C)cc2)cc1	-4.2	nt	nt	11.8
COC(=O)c1cc(NC(=O)CSc2nnc(-c3ccccc3O)n2-c2ccccc2)ccc1Cl	-10.1	-0.7	nt	-0.3
C[C@@H]1CCCCO[C@H](CN(C)Cc2ccc(Cl)c(Cl)c2)[C@@H](C)CN([C@H](C)CO)C(=O)c2cc(NC(=O)Nc3ccccc3)ccc2O1	28.1	-3.8	42.4	?
COc1cc2c(NC(C)=O)c(CN(C)C)oc2c(Cl)c1Cl	-2.1	0.2	nt	22.1
CSc1ccc(C(Nc2cc(C)ccn2)c2ccc3ccc(C)nc3c2O)cc1 (stereo not given)	34.6	nt	nt	39.9
Cc1ccc2c(CC(=O)Nc3cccc([N+](=O)[O-])c3)coc2c1C	-41.6	-2.8	nt	17.0
C[C@@H]1CN([C@@H](C)CO)C(=O)c2cccc(NC(=O)C3CC3)c2O[C@H]1CN(C)Cc1ccc(C(=O)Nc2ccccc2N)cc1	17.5	-0.8	nt	73.0
CC(C)NC(=O)Nc1ccc2c(c1)C(=O)N([C@H](C)CO)C[C@H](C)[C@H](CN(C)Cc1ccc(Cl)c(Cl)c1)OCCCC[C@@H](C)O2	54.8	-6.5	28.8	100.7*
CCc1ccc(C(Nc2cc(C)ccn2)c2ccc3ccc(C)nc3c2O)cc1 (stereo not given)	60.9	nt	nt	89.2*
C[C@H]1CN([C@@H](C)CO)C(=O)c2cccc(NC(=O)c3nc4ccccc4s3)c2O[C@@H]1CN(C)C(=O)Nc1ccc(C(F)(F)F)cc1	9.5	nt	-3.3	32.9
O=C(Cn1cnc2ccccc2c1=O)Nc1ccc(F)cc1F	-8.1	2.0	nt	-8.4
COC(=O)c1c(NC(=S)Nc2c(C)nn(Cc3c(F)c(F)c(F)c(F)c3F)c2C)sc(C)c1-c1ccccc1	-1.8	nt	nt	14.4
Cc1noc(C)c1S(=O)(=O)Nc1ccc2c(c1)C(=O)N([C@H](C)CO)C[C@H](C)[C@H](CN(C)C(=O)Nc1ccc(C(F)(F)F)cc1)OCCCC[C@@H](C)O2	54.3	-5.5	99.9*	?
Cc1nn(Cc2cccc(C(=O)NCc3ccccn3)c2)c(C)c1Cl	18.9	nt	nt	21.0
CCCc1cc(=O)[nH]c(Nc2nc(C)c3cc(OC)ccc3n2)n1	35.3	0.9	nt	10.6
COc1ccc(S(=O)(=O)Nc2cccc3c2O[C@H](CN(C)Cc2ccc(C(=O)Nc4ccccc4N)cc2)[C@@H](C)CN([C@H](C)CO)C3=O)cc1	3.6	0.4	nt	55.2
C[C@H]1CN([C@@H](C)CO)C(=O)Cc2cc(NS(=O)(=O)c3ccc(Cl)cc3)ccc2O[C@H]1CN(C)Cc1ccc(Cl)c(Cl)c1	4.6	1.5	40.9	97.2*
C=CC(C)(O)CC/C=C(\C)C(=O)OC1C(CO)OC(OC2OC=CC3(O)C(OC(=O)C4=COC(OC5OC(CO)C(O)C(O)C5O)C5C(C)CCC45)C4OC4(C)C23)C(O)C1O (stereo not given)	nt	nt	24.7	nt
CCOC(=O)c1cnc2c(OC)cccc2c1N1CCC2(CC1)OCCO2	6.7	0.9	-15.6	38.5
CC(C)NC(=O)Nc1ccc2c(c1)CC(=O)N([C@@H](C)CO)C[C@H](C)[C@H](CN(C)C(=O)Nc1ccc3c(c1)OCO3)O2	-5.7	0.9	65.3*	-16.7
C[C@H](CO)N1C[C@H](C)[C@H](CN(C)Cc2ccc(C(F)(F)F)cc2)Oc2ccc(NC(=O)c3ccncc3)cc2CC1=O	-1.6	-1.8	12.5	32.4
C[C@@H]1CN([C@@H](C)CO)C(=O)Cc2cc(NC(=O)Nc3ccc(C(F)(F)F)cc3)ccc2O[C@@H]1CN(C)Cc1ccccc1	9.2	nt	3.5	?
